# “And” between values parts separate entries of the source, which are not always exact repeats. Equal values may be shown once. Read-outs that look alike come from different tables or passages of the source.
# What was measured:
# KIT-autoinhibited = conditions: concentration: 1 μM, replicates: in singlicate, n = 1
# KIT = conditions: concentration: 1 μM, replicates: in singlicate, n = 1
# LATS1 = conditions: concentration: 1 μM, replicates: in singlicate, n = 1
# LATS2 = conditions: concentration: 1 μM, replicates: in singlicate, n = 1
# LCK = conditions: concentration: 1 μM, replicates: in singlicate, n = 1
# LIMK1 = conditions: concentration: 1 μM, replicates: in singlicate, n = 1
# LIMK2 = conditions: concentration: 1 μM, replicates: in singlicate; n = 1
# LKB1 = system: T1, LKB1; conditions: concentration: 1 μM, replicates: in singlicate, n = 1
# T1 construct: gene STK11
# LOK = system: T2, LOK; conditions: concentration: 1 μM, replicates: in singlicate, n = 1
# T2 construct: gene STK10
# LRRK2 = conditions: concentration: 1 μM, replicates: in singlicate, n = 1
# LTK = conditions: concentration: 1 μM, replicates: in singlicate, n = 1
# LYN = conditions: concentration: 1 μM, replicates: in singlicate, n = 1
# LZK = system: T3, LZK; conditions: concentration: 1 μM, replicates: in singlicate, n = 1
# T3 construct: gene MAP3K13
# MAK = conditions: concentration: 1 μM, replicates: in singlicate, n = 1
# MAP3K15 = conditions: concentration: 1 μM, replicates: in singlicate, n = 1
# MAP3K1 = conditions: concentration: 1 μM, replicates: in singlicate; n = 1
# MAP3K2 = conditions: concentration: 1 μM, replicates: in singlicate, n = 1
# MAP3K3 = conditions: concentration: 1 μM, replicates: in singlicate, n = 1
# MAP3K4 = conditions: concentration: 1 μM, replicates: in singlicate, n = 1
# MAP4K2 = conditions: concentration: 1 μM, replicates: in singlicate, n = 1
# 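Note: KINOMEscan kinase panel screen.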
smiles,measurement,setting,value
O=C(c1ccc(-c2cc(-c3c[nH]nc3-c3ccccn3)ccn2)cc1)N1CCOCC1 [GW812171],%Inh,KIT-autoinhibited,29%
same,%Inh,KIT,0%
same,%Inh,LATS1,0%
same,%Inh,LATS2,0%
same,%Inh,LCK,0%
same,%Inh,LIMK1,0%
same,%Inh,LIMK2,0%
same,%Inh,LKB1,0%
same,%Inh,LOK,28%
same,%Inh,LRRK2,0%
same,%Inh,LTK,4%
same,%Inh,LYN,0%
same,%Inh,LZK,0%
same,%Inh,MAK,0%
same,%Inh,MAP3K15,0%
same,%Inh,MAP3K1,0%
same,%Inh,MAP3K2,22%
same,%Inh,MAP3K3,0%
same,%Inh,MAP3K4,9%
same,%Inh,MAP4K2,0%
CNc1ncnc2[nH]ncc12 [SKF-18355],%Inh,KIT-autoinhibited,20%
same,%Inh,KIT,18%
same,%Inh,LATS1,0%
same,%Inh,LATS2,0%
same,%Inh,LCK,6%
same,%Inh,LIMK1,0%
same,%Inh,LIMK2,0%
same,%Inh,LKB1,38%
same,%Inh,LOK,0%
same,%Inh,LRRK2,0%
same,%Inh,LTK,0%
same,%Inh,LYN,0%
same,%Inh,LZK,27%
same,%Inh,MAK,2%
same,%Inh,MAP3K15,0%
same,%Inh,MAP3K1,2%
same,%Inh,MAP3K2,14%
same,%Inh,MAP3K3,0%
same,%Inh,MAP3K4,0%
same,%Inh,MAP4K2,0%
O=c1cc(N2CCOCC2)nc2n(Cc3cccc4ccccc34)ccn12 [GSK2333389],%Inh,KIT-autoinhibited,0%
same,%Inh,KIT,11%
same,%Inh,LATS1,0%
same,%Inh,LATS2,0%
same,%Inh,LCK,2%
same,%Inh,LIMK1,0%
same,%Inh,LIMK2,0%
same,%Inh,LKB1,2%
same,%Inh,LOK,0%
same,%Inh,LRRK2,59%
same,%Inh,LTK,0%
same,%Inh,LYN,0%
same,%Inh,LZK,0%
same,%Inh,MAK,0%
same,%Inh,MAP3K15,0%
same,%Inh,MAP3K1,8%
same,%Inh,MAP3K2,0%
same,%Inh,MAP3K3,0%
same,%Inh,MAP3K4,0%
same,%Inh,MAP4K2,0%
O=C(NOCC1CC1)c1ccc(F)c(F)c1Nc1ccc(I)cc1Cl,%Inh,KIT-autoinhibited,0%
same,%Inh,KIT,0%
same,%Inh,LATS1,0%
same,%Inh,LATS2,7%
same,%Inh,LCK,0%
same,%Inh,LIMK1,0%
same,%Inh,LIMK2,0%
same,%Inh,LKB1,0%
same,%Inh,LOK,0%
same,%Inh,LRRK2,0%
same,%Inh,LTK,0%
same,%Inh,LYN,0%
same,%Inh,LZK,0%
same,%Inh,MAK,0%
same,%Inh,MAP3K15,0%
same,%Inh,MAP3K1,0%
same,%Inh,MAP3K2,0%
same,%Inh,MAP3K3,0%
same,%Inh,MAP3K4,0%
same,%Inh,MAP4K2,0%
Cl.Cl.Cl.Fc1ccc(-c2ncn(C3CCNCC3)c2-c2ccnc(Nc3ccccc3)n2)cc1 [SB-238039],%Inh,KIT-autoinhibited; 1 µM,2% and 0%
same,%Inh,KIT; 1 µM,12% and 0%
same,%Inh,LATS1; 1 µM,17% and 16%
same,%Inh,LATS2; 1 µM,0% and 12%
same,%Inh,LCK; 1 µM,69% and 32%
same,%Inh,LIMK1; 1 µM,13% and 0%
same,%Inh,LIMK2,0%
same,%Inh,LKB1; 1 µM,55% and 23%
same,%Inh,LOK; 1 µM,35% and 2%
same,%Inh,LRRK2; 1 µM,27% and 0%
same,%Inh,LTK; 1 µM,27% and 37%
same,%Inh,LYN; 1 µM,42% and 15%
same,%Inh,LZK; 1 µM,0% and 7%
same,%Inh,MAK; 1 µM,3% and 41%
same,%Inh,MAP3K15; 1 µM,0% and 4%
same,%Inh,MAP3K1,0%
same,%Inh,MAP3K2; 1 µM,63% and 27%
same,%Inh,MAP3K3; 1 µM,69% and 98.9%
same,%Inh,MAP3K4; 1 µM,2% and 0%
same,%Inh,MAP4K2; 1 µM,36% and 7%
N#Cc1c(N2CCOCC2)sc(-c2ccn[nH]2)c1-c1ccc(Cl)cc1,%Inh,KIT-autoinhibited,1%
same,%Inh,KIT,25%
same,%Inh,LATS1,22%
same,%Inh,LATS2,15%
same,%Inh,LCK,13%
same,%Inh,LIMK1,6%
same,%Inh,LIMK2,0%
same,%Inh,LKB1,25%
same,%Inh,LOK,5%
same,%Inh,LRRK2,0%
same,%Inh,LTK,17%
same,%Inh,LYN,0%
same,%Inh,LZK,20%
same,%Inh,MAK,12%
same,%Inh,MAP3K15,45%
same,%Inh,MAP3K1,5%
same,%Inh,MAP3K2,0%
same,%Inh,MAP3K3,30%
same,%Inh,MAP3K4,2%
same,%Inh,MAP4K2,0%
Fc1ccc(-c2nn3c(OCC(F)(F)F)cccc3c2-c2ccncc2)cc1 [GW514784],%Inh,KIT-autoinhibited,0%
same,%Inh,KIT,24%
same,%Inh,LATS1,41%
same,%Inh,LATS2,0%
same,%Inh,LCK,7%
same,%Inh,LIMK1,0%
same,%Inh,LIMK2,0%
same,%Inh,LKB1,9%
same,%Inh,LOK,0%
same,%Inh,LRRK2,19%
same,%Inh,LTK,0%
same,%Inh,LYN,0%
same,%Inh,LZK,37%
same,%Inh,MAK,31%
same,%Inh,MAP3K15,0%
same,%Inh,MAP3K1,0%
same,%Inh,MAP3K2,0%
same,%Inh,MAP3K3,0%
same,%Inh,MAP3K4,0%
same,%Inh,MAP4K2,0%
COCCNC(=O)c1ccc(-c2cc(C(=O)NC3CC3)cc(F)c2C)cc1 [GW868318],%Inh,KIT-autoinhibited,24%
same,%Inh,KIT,26%
same,%Inh,LATS1,10%
same,%Inh,LATS2,0%
same,%Inh,LCK,4%
same,%Inh,LIMK1,16%
same,%Inh,LIMK2,3%
same,%Inh,LKB1,49%
same,%Inh,LOK,20%
same,%Inh,LRRK2,62%
same,%Inh,LTK,15%
same,%Inh,LYN,14%
same,%Inh,LZK,5%
same,%Inh,MAK,36%
same,%Inh,MAP3K15,24%
same,%Inh,MAP3K1,35%
same,%Inh,MAP3K2,33%
same,%Inh,MAP3K3,28%
same,%Inh,MAP3K4,30%
same,%Inh,MAP4K2,20%
COc1cc(Nc2nccc(N3CCC(NC(=O)c4cccc(NC(C)=O)c4)C3)n2)cc(OC)c1OC (centres unmarked) [GSK1379754],%Inh,KIT-autoinhibited,8%
same,%Inh,KIT,70%
same,%Inh,LATS1,0%
same,%Inh,LATS2,0%
same,%Inh,LCK,30%
same,%Inh,LIMK1,16%
same,%Inh,LIMK2,0%
same,%Inh,LKB1,0%
same,%Inh,LOK,0%
same,%Inh,LRRK2,12%
same,%Inh,LTK,20%
same,%Inh,LYN,1%
same,%Inh,LZK,0%
same,%Inh,MAK,18%
same,%Inh,MAP3K15,0%
same,%Inh,MAP3K1,0%
same,%Inh,MAP3K2,10%
same,%Inh,MAP3K3,0%
same,%Inh,MAP3K4,14%
same,%Inh,MAP4K2,0%
CC(=O)Nc1ccc(COc2ccc(Nc3ccnc4cc(-c5ccccn5)ccc34)cc2)cc1.Cl [GW440148],%Inh,KIT-autoinhibited,72%
same,%Inh,KIT,100%
same,%Inh,LATS1,0%
same,%Inh,LATS2,0%
same,%Inh,LCK,31%
same,%Inh,LIMK1,0%
same,%Inh,LIMK2,0%
same,%Inh,LKB1,20%
same,%Inh,LOK,7%
same,%Inh,LRRK2,0%
same,%Inh,LTK,7%
same,%Inh,LYN,1%
same,%Inh,LZK,3%
same,%Inh,MAK,43%
same,%Inh,MAP3K15,2%
same,%Inh,MAP3K1,11%
same,%Inh,MAP3K2,0%
same,%Inh,MAP3K3,0%
same,%Inh,MAP3K4,0%
same,%Inh,MAP4K2,0%
